Arbovirus anti = arbovirus infection inhibition. arbovirus infection cell-based antiviral screen. inhibition, % at 10 µM. 0.37% of 200,000 active; in the data active = inhibition above about 30%
Measles CPE = protection of cells from measles virus. protection (pct of control), % at 4 µM. AID 841. 1.5% of 140,000 active. Measles virus-infected cells, CPE protection, absorbance; in the data active = protection mostly above about 24%, no sharp cut-off; inactive = mostly below about 26%
HSV replic up = increases HSV replication in cells; HSV replication augmentation in cells, fold increase; maximum fold increase; 0.005% of 220,000 active; AID 1956; in the data active = maximum fold increase above about 1.5; tested in PC3 cells
ROMK mod = modulators of human ROMK potassium channel; B-score at 10 µM; Tet-inducible ROMK, thallium flux fluorescence; actives lie on both sides; 2% of 130,000 active; P48048;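 active = signal ratio slope over the read window, or its plate-corrected B-score, at least 3 SD from the plate mean, either direction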;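 note: B-score of the F/F0 ratio slope over 7 to 12 s after thallium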
KCC2 mod = modulators of human KCC2 chloride dependent transport; Q9H2X9; KCC2 cells, thallium flux FluoZin-2 fluorescence; B-score of Tl+ flux slope (higher = more flux/activation; lower = inhibition) at 10 µM; 2.2% of 190,000 active; AID 1456;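 active = thallium flux slope and its plate-corrected score both differing from the plate sample mean at a set confidence after two filtering rounds, in either direction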;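 note: slope of fluorescence scaled to starting intensity during 10 to 20 s after thallium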
Target sequence (Q9H2X9 whole entry, looked up): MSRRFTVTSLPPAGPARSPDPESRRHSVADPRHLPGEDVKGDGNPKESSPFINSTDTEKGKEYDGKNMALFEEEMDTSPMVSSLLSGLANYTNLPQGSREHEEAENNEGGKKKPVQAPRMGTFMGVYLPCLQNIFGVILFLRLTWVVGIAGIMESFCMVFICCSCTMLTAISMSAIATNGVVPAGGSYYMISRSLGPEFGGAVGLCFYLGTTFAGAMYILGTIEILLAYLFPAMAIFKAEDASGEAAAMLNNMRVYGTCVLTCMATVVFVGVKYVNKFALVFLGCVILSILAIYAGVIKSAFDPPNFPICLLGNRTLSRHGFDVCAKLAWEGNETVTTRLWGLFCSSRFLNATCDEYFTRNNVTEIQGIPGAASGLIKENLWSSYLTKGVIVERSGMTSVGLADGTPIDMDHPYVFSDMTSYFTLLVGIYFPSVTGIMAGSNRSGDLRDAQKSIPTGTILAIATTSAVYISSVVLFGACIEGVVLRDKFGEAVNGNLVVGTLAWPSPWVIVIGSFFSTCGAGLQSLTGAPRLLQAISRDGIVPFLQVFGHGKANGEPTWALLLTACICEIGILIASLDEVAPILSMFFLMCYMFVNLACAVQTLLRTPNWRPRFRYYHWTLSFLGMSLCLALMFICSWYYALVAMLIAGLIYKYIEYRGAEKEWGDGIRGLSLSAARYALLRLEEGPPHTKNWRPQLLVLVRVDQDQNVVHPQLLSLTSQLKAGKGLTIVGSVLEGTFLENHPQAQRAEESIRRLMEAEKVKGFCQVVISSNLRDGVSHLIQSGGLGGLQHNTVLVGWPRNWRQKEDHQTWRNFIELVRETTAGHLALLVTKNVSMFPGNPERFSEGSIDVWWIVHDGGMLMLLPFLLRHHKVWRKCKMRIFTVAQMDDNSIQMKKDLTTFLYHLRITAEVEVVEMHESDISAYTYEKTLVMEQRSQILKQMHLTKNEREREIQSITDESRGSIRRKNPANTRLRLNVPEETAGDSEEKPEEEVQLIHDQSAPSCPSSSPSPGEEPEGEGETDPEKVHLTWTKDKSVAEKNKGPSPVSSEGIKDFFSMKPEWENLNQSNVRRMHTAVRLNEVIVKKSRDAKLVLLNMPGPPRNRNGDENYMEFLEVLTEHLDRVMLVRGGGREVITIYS
* hit, by the source's call; i = inactive; . = no result given. Hits are enriched below; roughly 4% of the tested compounds scored in any of these assays.

SMILES	Arbovirus anti	Measles CPE	HSV replic up	ROMK mod	KCC2 mod
CC(C)OCCCNC(=O)c1ccc2c(c1)ncn2C1CCCC1	-3	8	.	-0.48	0
C=CCn1c(SCC(=O)Nc2sccc2C(N)=O)nc2ccc(Cl)cc2c1=O	-6	8	i	.	11*
CCCCOC(=S)NC(=O)c1sc2ccccc2c1Cl	-2	3	i	.	47*
COc1nccnc1NS(=O)(=O)c1ccc(NC(=S)NC(=O)c2ccc(F)cc2)cc1	2	34*	i	0.9	0
Cc1nc2cc(NC(=O)Nc3ccc(Br)cc3)ccc2o1	-1	.	i	-0.6	0.31
O=C(C1CCCN(S(=O)(=O)c2ccc(F)cc2)C1)N(Cc1cccs1)C1CC1 (centres undefined)	0	49*	i	.	-1.2
COc1cc(C2NC(=S)NC(O)(C(F)(F)F)C2C(=O)c2cccs2)cc(OC)c1O (centres undefined)	14	32*	i	-0.11	-1
Cc1scc(C(=O)N2CCN(c3ccc(Cl)cc3)CC2)c1C	1	.	i	1	-0.076
O=C(NC(=S)Nc1ccc(Cl)cn1)c1cccs1	0	5	i	.	21*
S=c1nc(C2COc3ccccc3O2)[nH][nH]1 (centres undefined)	10	.	i	0.5	0.046
COc1ccc(CCNC(=O)c2cc(-c3cc(Cl)ccc3O)n[nH]2)cc1OC	.	.	i	.	0.29
Cc1ccc(C2C(C#N)=C(N)Oc3c2sc2ccccc32)o1 (centres undefined)	-16	14	i	.	0.08
O=C(O)CC/C(=C\c1cc([N+](=O)[O-])ccc1Cl)c1nc2ccccc2s1	-8	13	i	.	-10*
COC(=O)C(C)NC(=O)C1CCCN1S(=O)(=O)c1cc(C)c(Cl)cc1C (centres undefined)	0	7	i	.	-4.3*
CSC(=S)N/N=C(\C)c1ccc(Br)cc1	-2	.	i	3.1*	84*
Nc1ccc2nc(-c3ccccc3)[nH]c2c1	-14	57*	i	.	2.4
FC(F)(F)c1cccc(NC(=S)Nc2ccc(Cl)cc2Cl)c1	-28	2	i	.	4.5*
Cc1nccn1CC(=O)N/N=C/c1cccs1	.	.	i	-0.037	0.44
CCCCNC(=O)COc1ccccc1C(=O)c1cc(C#N)c(=O)n(CCOC)c1	1	42*	i	.	0.66
CCNC(=S)N/N=C(\C)c1cc2ccccc2o1	2	6	i	.	9.1*
Cc1cc(NC(=O)CN2C(=O)S/C(=C\c3ccccc3)C2=O)no1	-7	31*	i	-0.58	-0.42
NC(N)=N/N=C/c1cccc(Cl)c1Cl	-34	.	i	-0.25	.
N#Cc1ccc(CSc2nnc(Nc3ccccc3)s2)cc1	3	7	i	.	0.022
CC(=O)NCC(=O)OCC(=O)c1ccc(C)c(C)c1	-1	12	i	-1.2	.
Nc1ccc(-c2nc3nc(N)nc(N)c3nc2-c2ccc(N)cc2)cc1	.	.	i	.	0.69
SMILES	Arbovirus anti	Measles CPE	HSV replic up	ROMK mod	KCC2 mod
CCc1cc(-c2[nH]ncc2-c2ccc3c(c2)OCO3)c(O)cc1O	-39	84*	.	.	-0.064
CC1(C)Cc2c(c(-c3ccccc3Cl)[nH]c(=O)c2C#N)CO1	5	28*	i	0.38	-1.3
Cc1nnc2sc(SCc3cccc(Cl)c3)nn2c1=O	31*	.	i	0.13	-0.46
CS/C(=N\S(=O)(=O)c1ccccc1)c1ccccc1	-1	27	i	0.14	0.16
CCn1c(SCC(=O)Nc2nc(-c3ccc(C)cc3)cs2)nnc1-c1ccccc1O	-12	32*	i	0.41	-1.4
CCC(C)(C)n1nnnc1C(c1cc2cc(C)ccc2[nH]c1=O)N1CCCC1 (centres undefined)	9	6	i	.	-0.015
O=C(c1ccccc1)c1nc2c(n1O)CCCCC2	1	.	i	.	i
Cc1c(Cl)cccc1NC(=S)N/N=C/c1ccccc1Cl	.	.	i	0.65	1.1
Cc1oc2c(CN3CCCC3)c(O)ccc2c(=O)c1Oc1ccccc1Br	28	19*	i	0.031	-0.22
COC(=O)NC(=S)Nc1ccc(Oc2ccc(Cl)cc2)c(Cl)c1	-25	4	i	0.93	.
CCCNS(=O)(=O)c1ccc(OCC(=O)OC)cc1	13	39*	i	.	0.29
O=C1c2ccccc2C(=O)N1CCc1csc(-c2ccccc2)n1	-5	39*	i	.	-2.3
COC(=O)c1ccc(COc2ccccc2/C=N/NC(=O)c2cccnc2)cc1	-18	.	i	1.5	-1.5
COc1cc(NC(=O)c2ccc(COCC(F)(F)F)o2)cc(OC)c1OC	4	15	i	-1.4	0.63
O=C(NCCC1=CCCCC1)c1ccc(Br)o1	-1	4	i	.	.
COC(=O)c1ccccc1NC(=S)NC(=O)c1ccc(C)cc1	3	15	i	.	11*
Cc1cc(Cl)ccc1NC(=S)NCc1ccccc1Cl	9	7	i	-0.03	-0.3
C(=C\c1ccccc1)/CSc1nnc(-c2ccncc2)n1Cc1ccco1	2	2	i	-0.52	-5*
Cc1cc(=O)n2[nH]c(C)c(-c3ccccc3)c2n1	-4	0	.	.	-0.045
CN1CC2([N+](=O)[O-])CC=C(Oc3ccccc3)C([N+](=O)[O-])(C1)C2 (centres undefined)	15	30*	i	-1.4	-1.1
Cc1ccc(NC(=O)C2CC2C)c(Cl)c1 (centres undefined)	-5	.	i	-0.018	-0.12
COc1nccnc1NS(=O)(=O)c1ccc(NC(=S)NC(=O)c2cccc(F)c2)cc1	-13	20	i	0.11	1
O=C(NC(=S)NCc1ccccc1)c1ccc2c(c1)OCO2	3	31*	.	.	1.1
NC(=O)c1ccsc1NC(=O)CSc1ccccc1F	-5	12	i	.	-0.43
CCOC(=O)c1ccc(NC(=O)CSC(=S)N2CCOCC2)cc1	-1	.	i	-1.5	2
SMILES	Arbovirus anti	Measles CPE	HSV replic up	ROMK mod	KCC2 mod
C=CCNC(=O)C(=O)NCCOc1ccccc1Cl	-15	8	i	.	0.31
CCOc1ccc(S(=O)(=O)Nc2cc(C)ccn2)c2ccccc12	6	47*	i	.	0.47
Cc1ccc2occ(/C=N/NC(N)=S)c(=O)c2c1	-3	30*	i	.	0.098
COc1ccc(C(=O)C(Sc2nnc(C)c(=O)[nH]2)c2ccc(OC)cc2)cc1 (centres undefined)	.	.	i	.	-1.3
CCOC(=O)c1[nH]c2ccc(OC)cc2c1NC(=S)N1CCN(c2ccccc2)CC1	-6	31*	i	.	-1
N#Cc1ccsc1NC(=O)c1cccc([N+](=O)[O-])c1	-6	.	i	-0.21	-1.1
COC(=O)c1c(SCc2ccc(C#N)cc2)nc(=O)[nH]c1C	78*	.	i	0.44	0.15
O=C(O)CCCCCCCCCCP(=O)(c1ccccc1)c1ccccc1	.	.	i	0.018	0.23

Source: PubChem (several laboratories)
